Laboratory results as given in PubChem BioAssay (NCATS).
Inconclusive results are not listed. The source made the active and inactive calls. The call rests on the fitted dose curve; in most records, active means well fitted curve in the direction sought with a large enough effect; inconclusive means small, poorly fitted or top-dose-only effect, or another doubt; inactive means no such curve, though single readings can be large; an effect the other way counts as inactive or inconclusive.

Experiments:
[1] = SW1088 Cancer Cell Toxicity qHTS against the NCATS CANVASS Library (AID 1347350); details: SW1088 viability, CellTiter-Glo luminescence, 72 h; at 38.3 µM (top of the series); further: nearly all actives have a fitted effect of over 75% in size
How it was run: (§1)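 Toxicity is measured over 72 h of compound exposure at 37 degrees C under 5% CO2. Each well holds 1000 cells, pre-incubated for 4 hours before dosing across an 11-point range. CellTiter-Glo luminescence gives viability.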

[2] = U-118MG Cancer Cell Toxicity qHTS against the NCATS CANVASS Library (AID 1347351); details: U-118MG viability, CellTiter-Glo luminescence, 72 h; series mostly up to 38.3 µM
How it was run: as §1

[3] = COV-362 Cancer Cell Toxicity qHTS against the NCATS CANVASS Library (AID 1347352); details: COV-362 viability, CellTiter-Glo luminescence, 72 h; series mostly up to 38.3 µM
How it was run: (§2)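 1000 cells/well, 4 h pre-incubation 37 °C/5% CO2; 11-pnt titration; 72 h; CellTiter-Glo 15 min RT, luminescence.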

[4] = A2780 Cisplatin Sensitive Ovarian Cancer Cell Toxicity qHTS against the NCATS CANVASS Library (AID 1347353); details: A2780 ovarian cancer viability, ATPLite luminescence, 72 h; series mostly up to 46.1 µM; further: nearly all actives have a fitted effect of over 60% in size
How it was run: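 750 cells/well, 4 h settle; 11-pt cpd titration; 72 h, 37 °C, 5% CO2; ATPLite 10 min RT; luminescence read.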

[5] = UWB1.289-WTBRCA1 Cancer Cell Toxicity qHTS against the NCATS CANVASS Library (AID 1347354); details: UWB1.289-WTBRCA1 viability, CellTiter-Glo luminescence, 72 h; series mostly up to 38.3 µM
How it was run: as §2

[6] = HPAF-II 24hr Apoptosis Induction qHTS against the NCATS CANVASS Library (AID 1347356); details: HPAF-II caspase-3/7 Caspase-Glo luminescence; series mostly up to 46.1 µM
How it was run: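 500 HPAF-II cells/well; compounds in 11-pnt qHTS; 24 h, 37 C/5% CO2; Caspase-Glo 3/7 added, 15 min RT dark; luminescence read. Doxorubicin control.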

[7] = HEK293 18hr Apoptosis Induction qHTS against the NCATS CANVASS Library (AID 1347357); details: HEK293 caspase-3/7 Caspase-Glo luminescence; series mostly up to 46.1 µM
How it was run: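 HEK293 cells (500 per well, DMEM with 10% FBS) were treated with natural products, incubated 18 hours at 37 degrees C, then caspase-3/7 activity was read by Caspase-Glo luminescence after 15 min at room temperature.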

[8] = HPAF-II 12hr Apoptosis Induction qHTS against the NCATS CANVASS Library (AID 1347358); details: HPAF-II caspase-3/7 Caspase-Glo luminescence; series mostly up to 46.1 µM
How it was run: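 Caspase-Glo 3/7 luminescence (DEVD substrate) reports caspase activity in HPAF-II cells after 12 h compound treatment at 37 degrees C. Compounds were tested in an 11-point series. Doxorubicin served as control.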

[9] = HEK293 24hr Apoptosis Induction qHTS against the NCATS CANVASS Library (AID 1347359); details: HEK293 caspase-3/7 activation, Caspase-Glo luminescence; series mostly up to 46.1 µM
How it was run: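 Caspase-3/7 activation measured as luminescence from the DEVD-based Caspase-Glo reagent, 15 min at room temperature, following 24-hour compound treatment of HEK293 cells.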

[10] = HPAF-II 18hr Apoptosis Induction qHTS against the NCATS CANVASS Library (AID 1347360); details: HPAF-II caspase-3/7 luminescence; series mostly up to 46.1 µM
How it was run: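 HPAF-II cells (500/well, DMEM + 10% FBS) were exposed to compounds for 18 hours at 37 degrees C. Caspase-3/7 activity was then read by Caspase-Glo 3/7 luminescence after 15 min at room temperature.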

[11] = HEK293 12hr Apoptosis Induction qHTS against the NCATS CANVASS Library (AID 1347361); details: HEK293 caspase-3/7 Caspase-Glo luminescence; series mostly up to 46.1 µM
How it was run: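 Read-out: Caspase-Glo 3/7 luminescence (DEVD substrate), 15 min RT. Preceded by 12 h compound exposure of HEK293, 500 cells/well, 11-pt qHTS titration; doxorubicin titration as control.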

[12] = biological target: Luciferin 4-monooxygenase (Photinus pyralis) (UniProt P08659); assay: Firefly luciferase counterscreen qHTS: Assay Interference Panel against the NCATS CANVASS Library (AID 1347363); details: purified firefly luciferase, luminescence inhibition, 5 min; series mostly up to 57.5 µM
How it was run: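 Luminescence inhibition readout: compounds (11-point qHTS) sat 15 min at room temperature with substrate mix (0.013 mM luciferin and ATP), then firefly luciferase was added and signal read 5 min later.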

[13] = KB-8-5-11 Cancer Cell Toxicity qHTS against the NCATS CANVASS Library (AID 1347364); details: KB-8-5-11 MDR cells viability, CellTiter-Glo, 72 h; series mostly up to 46.1 µM; further: nearly all actives have a fitted effect of over 75% in size
How it was run: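 CellTiter-Glo luminescence after 72 h exposure; 500 KB-8-5-11 cells/well, DMEM/10% FBS, 37C, 5% CO2; compounds in 11-pt qHTS. Follow-up confirmation included medium with 1uM tariquidar.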

[14] = SDT Cancer Cell Toxicity qHTS against the NCATS CANVASS Library (AID 1347365); details: SDT dog glioma viability, ATP luminescence, 72 h; series mostly up to 46.1 µM;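 further: SDT canine glioma cells 500 per well in 1536 well plates; nearly all actives have a fitted effect of over 60% in size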
How it was run: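 Luminescent ATP read-out (CellTiterGlo) after 72 hr compound exposure of dog glioma SDT cells, 500 per well. Eleven-point titrations; bortezomib titration run alongside as control.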

[15] = KB-3-1 Cancer Cell Toxicity qHTS against the NCATS CANVASS Library (AID 1347366); details: KB-3-1 viability, CellTiter-Glo luminescence, 72 h; series mostly up to 46.1 µM; further: nearly all actives have a fitted effect of over 75% in size
How it was run: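 KB-3-1 cells (500 cells/well) in DMEM + 10% FBS were treated with compounds for 72 hr at 37C, 5% CO2. Viability was read as CellTiter-Glo luminescence after 10 minutes at room temperature.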

[16] = qHTS for ATAD5 Agonist screened against the NCATS CANVASS Library (AID 1347367); details: HEK293T ATAD5-luciferase reporter, luminescence, 16 h; series mostly up to 46.1 µM;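 further: luciferase reporter driven by ATAD5 which rises upon DNA damage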
How it was run: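 HEK293T cells stably carrying an ATAD5-controlled luciferase reporter (2000 cells/well) attached for 5 hr, then received compounds in an 11-point series for 16hr at 37C. Luminescence was read after a 30 min room-temperature reagent step.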

[17] = G06 Cancer Cell Toxicity qHTS against the NCATS CANVASS Library (AID 1347368); details: G06 dog glioma cells, viability ATP luminescence, 72 h; series mostly up to 46.1 µM; further: nearly all actives have a fitted effect of over 60% in size
How it was run: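 ATP luminescence (CellTiterGlo) readout of cytotoxicity. Canine G06 glioma cells, 500/well, 72 hr incubation at 37C with compounds; bortezomib titration served as control.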

[18] = Panc-1005 Cancer Cell Toxicity qHTS against the NCATS CANVASS Library (AID 1347349); details: Panc-1005 viability, CellTiter-Glo luminescence, 72 h; series mostly up to 38.3 µM; further: nearly all actives have a fitted effect of over 60% in size
How it was run: as §1

[19] = HEK-293 Cancer Cell Toxicity qHTS against the NCATS CANVASS Library (AID 1347355); details: HEK-293 viability, CellTiter-Glo luminescence, 72 h; series mostly up to 46.1 µM; further: nearly all actives have a fitted effect of over 65% in size
How it was run: as §2

[20] = tested on: NAD(P)H diaphorase (Clostridium kluyveri); assay: Diaphorse counterscreen qHTS: Assay Interference Panel against the NCATS CANVASS Library (AID 1347362); details: Diaphorase enzyme, resazurin to resorufin fluorescence; series mostly up to 57.5 µM
How it was run: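 Counterscreen for coupling-enzyme interference: resorufin fluorescence from resazurin/NADH turnover, read after 5 min at room temperature. Compounds were tested over an 11-point series after 15 min dark preincubation with diaphorase in PBS-Tween.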

Measured: outcome

Sequence of Luciferin 4-monooxygenase (Photinus pyralis) (P08659 whole entry, looked up): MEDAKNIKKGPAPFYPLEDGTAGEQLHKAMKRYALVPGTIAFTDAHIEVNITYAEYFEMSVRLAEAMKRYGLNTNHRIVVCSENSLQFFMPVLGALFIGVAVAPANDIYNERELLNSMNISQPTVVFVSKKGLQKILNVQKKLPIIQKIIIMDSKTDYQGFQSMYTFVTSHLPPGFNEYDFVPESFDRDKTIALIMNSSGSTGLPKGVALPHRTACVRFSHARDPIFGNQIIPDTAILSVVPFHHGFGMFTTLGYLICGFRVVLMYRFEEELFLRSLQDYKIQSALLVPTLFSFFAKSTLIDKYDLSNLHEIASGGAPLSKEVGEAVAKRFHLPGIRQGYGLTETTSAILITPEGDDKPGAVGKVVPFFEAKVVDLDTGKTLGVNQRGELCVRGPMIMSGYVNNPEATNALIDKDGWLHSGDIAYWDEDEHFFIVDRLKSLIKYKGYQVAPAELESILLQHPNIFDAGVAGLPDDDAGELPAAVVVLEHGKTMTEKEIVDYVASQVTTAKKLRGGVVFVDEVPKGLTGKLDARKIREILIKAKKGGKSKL

O=C(O)C(O)Cc1ccc(O)c(O)c1 (centres undefined)
inactive: [1] | [2] | [3] | [4] | [5] | [6] | [7] | [8] | [9] | [10] | [11] | [12] | [13] | [14] | [15] | [16] | [17]

O=c1cc(-c2ccccc2)oc2cc(O)c(O)c(O)c12
inactive: [18] | [2] | [3] | [4] | [5] | [19] | [6] | [7] | [8] | [9] | [10] | [11] | [13] | [14] | [15] | [16] | [17]

COC(=O)[C@@H]1[C@H]2C[C@H]3c4[nH]c5ccccc5c4CCN3C[C@@H]2CC[C@@H]1O
inactive: [18] | [1] | [2] | [3] | [4] | [5] | [19] | [6] | [7] | [8] | [9] | [10] | [11] | [20] | [12] | [13] | [14] | [15] | [16] | [17]
